The results in this text go back to PubChem BioAssay AID435019 (Southern Research Specialized Biocontainment Screening …, 2010).

About 1,200 (52%) of roughly 2,300 compounds were called active. How the calls were made is not given here. So high a share suggests a set chosen from earlier hits. This is one part of the list. Entries with a potency or affinity are not part of this list.

A short description of the test: mammalian cell cytotoxicity, dose response, cytotoxicity control for M. tuberculosis inhibitor project (AID 435019).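 Further: 0% = background wells and 100% = vehicle-treated cells; lower values mean fewer viable cells so more cytotoxicity.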 Particulars: cytotoxicity counter-screen; series mostly up to 40 µM; viability: at the top concentration.
On to `Cc1nc2scc(-c3cccs3)c2c(=O)n1-n1cccc1`, for which the “viability” value was 94.5% (inactive).
For the molecule `O=C(O)/C=C/C(=O)Nc1ccc(-c2ccccc2)cc1`, the “viability” value is 102% (inactive).
The same measure for `Cc1ccc(S(=O)(=O)CNC(=S)c2ccc3ccccc3c2)cc1`: 87% (inactive); for `O=[N+]([O-])c1cc(C=Nc2ccc3ccccc3c2)ccc1Br`: 102% (inactive); for `Cc1ccc(N2CCN(C(=O)c3cn(CC4CCCCC4)nn3)C(C)C2)cc1` (stereo not given): 85.7% (inactive).
On to `O=c1c2ccccc2nc(/C=C/c2ccccc2)n1-c1ccc(O)cc1`, for which the “viability” value was 81.8% (inactive).
The result for `CCCC1CCC(C(=O)Nn2c(C)nc3ccccc3c2=O)CC1` (stereo not given) reads 82.5% (inactive); that for `Cc1ccc2[nH]c(C(=O)NN=C3CCCCC3)c(-c3ccccc3)c2c1`, 88.9% (inactive); that for `CCc1cc(C(=O)Nc2ccc(C)cc2Br)cs1`, 92.9% (inactive).
`C/C(=N\NC(=O)COc1ccc(C)cc1Br)c1cc([N+](=O)[O-])cs1`: the “viability” value was 91.1% (inactive).
Regarding `COc1ccccc1N1C(=O)NC(=O)/C(=C/c2ccc([N+](=O)[O-])s2)C1=O`, the “viability” value is 92.6% (inactive).
In the case of `Cc1cccc(CSc2nc3c(c(-c4cccs4)c2C#N)CN(C)CC3)c1`, the “viability” value was 95.7% (inactive).
With `COc1cc(/C=N/NC(=O)COc2ccc(C)cc2)ccc1OC(=O)c1cccs1`, the “viability” value is 99.4% (inactive).
As for `CCCCCCOc1ccc(/C=C/C(=O)N2CCOCC2)cc1OC`, the “viability” value was 87% (inactive).
The result for `CCCOc1ccc(-c2cnc(SCC(N)=O)nc2N)cc1` reads 94.2% (inactive).
Regarding `CC[N+](C)(CC)CCCCOc1ccc2c(c1)C(=O)c1cc(OCCCC[N+](C)(CC)CC)ccc1-2`, the “viability” value was 98.3% (inactive).
With `O=C(/C=C/c1ccco1)Oc1ccc(C(=S)N2CCOCC2)cc1`, the “viability” value was 92.7% (inactive).
For the molecule `COc1ccc(NC(=O)NC(C)C2CC3CCC2C3)cc1` (stereo not given), the “viability” value was 88.8% (inactive).
Consider `Nc1ccc(-c2nc3nc(N)nc(N)c3nc2-c2ccc(N)cc2)cc1`, for which the “viability” value is 86.7% (inactive).
Take `CN1CCN(C(=O)/C=C/c2cn(-c3ccccc3)nc2-c2ccc3c(c2)OCCO3)CC1`: the “viability” value is 91.2% (inactive).
The same measure for `Cc1ccc(C(=O)COC(=O)C2CC(=O)N(c3nc(-c4ccccc4)cs3)C2)cc1C` (stereo not given): 87.5% (inactive).
Consider `CCCCCCCCNC(=O)CCNC(=O)c1ccc(C(C)(C)C)cc1`, for which the “viability” value was 83.2% (inactive).
As to `CCCCCCCCCCCCCCCC(=O)NCCO`, the “viability” value is 98.4% (inactive).
With `CCc1ccc(NC(=O)c2ccc(C3SCC(=O)N3CCc3ccccc3)cc2)cc1` (stereo not given), the “viability” value is 91.9% (inactive).
For `O=C1N[C@@H](Cc2ccccc2)C(=O)N2[C@H]3Nc4ccccc4[C@@]3([C@]34C[C@H]5C(=O)N[C@@H](Cc6ccccc6)C(=O)N5[C@H]3Nc3ccccc34)C[C@@H]12`, the “viability” value is 86.8% (inactive).
With `CCOC(=O)CSc1nc(C)c(C(=O)OCC)s1`, the “viability” value is 97.8% (inactive).
The same measure for `Cc1cc(C2N=C(N)Nc3nc4ccccc4n32)c(C)n1-c1ccccc1Cl` (stereo not given): 90.1% (inactive).
With `CN1OC(COC(=O)c2ccc(Cl)cc2Cl)CC1c1ccccc1` (stereo not given), the “viability” value was 94.3% (inactive).
The result for `CCC(C)Nc1nc2c(C)cccn2c(=O)c1C=Nc1ccc(OC)cc1` (stereo not given) reads 91.5% (inactive); that for `CC(=O)O[C@H]1C[C@@]2(C)[C@@H](C[C@@H](O)[C@H]3[C@@]4(C)CC[C@@H](O)[C@@H](C)[C@@H]4CC[C@@]32C)/C1=C(\CCC=C(C)C)C(=O)O`, 99.3% (inactive); that for `CN(CCCC1CCCC1)C(=O)CCc1nnc(-c2ccccc2)o1`, 83.9% (inactive).
Turning to `O=C(Nc1ccc2nsnc2c1)NC1CCCCC1`, the “viability” value was 104% (inactive).
The result for `COC(=O)c1ccc(-c2ncc(-c3cccc4ccccc34)o2)cc1` reads 95.6% (inactive); that for `COc1cc(C)c(/C=C/C(C)=C/C=C/C(C)=C/C(=O)O)c(C)c1C`, 88.1% (inactive).
The same measure for `CC1(C)OC(=O)C(=NNc2ccc(Cl)cc2)C(=O)O1`: 94.5% (inactive); for `CCn1c(SCC(=O)OC2CCCCC2)nc2ccccc2c1=O`: 95.4% (inactive); for `Cc1ccc(NC(=O)c2cnc(SCC(=O)NCC3CCCO3)n(C)c2=O)cc1C` (stereo not given): 90.9% (inactive).
On to `Cn1c(CNc2nc(-c3ccccc3)cs2)nnc1SCC(=O)OC1CCCCC1`, for which the “viability” value is 101% (inactive).
For `CCOc1ccc(NC(=S)Nc2cc(-c3ccccc3)[nH]n2)cc1`, the “viability” value was 86.4% (inactive).
`CCCc1ccc(NC(=O)C2CCN(c3cnccn3)CC2)cc1`: the “viability” value is 95.8% (inactive).
The result for `CCCc1ncc(CN2CCCC(C(=O)Nc3ccc(-c4cccc(OC)c4)cc3)C2)cn1` (stereo not given) reads 81.7% (inactive).
In the case of `Cc1ccc(C)c(N2CCN(C(=O)c3ccc4nc(N5CCOCC5)sc4c3)CC2)c1`, the “viability” value was 84.8% (inactive).
The result for `Cc1cc(C)c2nc(N3CCCC(C(=O)N4CCN(c5ncccn5)CC4)C3)sc2c1` (stereo not given) reads 82.1% (inactive); that for `C[C@]12CCC(=O)C[C@@H]1CC[C@@H]1[C@@H]2CC[C@]2(C)C=CC[C@@H]12`, 92.2% (inactive); that for `NC(=O)N1CCC2(CC1)NC(=O)N(c1ccccc1)N2`, 91.9% (inactive).
For `Cc1cc(C)nc(-n2nc(C)cc2NC(=O)CN2CCC(C)CC2)n1`, the “viability” value is 91.8% (inactive).
For the molecule `O=C(c1cc2cc(F)ccc2[nH]1)N(Cc1cccnc1)CC1CCCN(C2CCCCC2)C1` (stereo not given), the “viability” value is 84.5% (inactive).
The result for `CC1(CCc2ccccc2)NC(=S)N(c2ccc(Cl)cc2)N1` (stereo not given) reads 89.4% (inactive); that for `COC(=O)CSc1nnc(CNc2ccc(Cl)cc2)n1-c1ccccc1`, 94.6% (inactive).
The result for `O=C(C[n+]1ccc(C(=O)N/N=C/c2ccc(O)cc2)cc1)c1ccccc1` reads 103% (inactive).
Regarding `Nc1cc([N+](=O)[O-])cc2oc(-c3ccccc3)cc12`, the “viability” value is 83.1% (inactive).
The result for `COc1ccccc1-n1cc2c([N+](=O)[O-])cc([N+](=O)[O-])cc2n1` reads 103% (inactive); that for `CCCCNc1nc(N(C)c2ccccc2)nc(-n2ccnc2)n1`, 85.3% (inactive).
The result for `COC(=O)c1ccc(CSc2nc3cc(Cl)ccc3o2)cc1` reads 101% (inactive).
In the case of `O=C(CSc1nc2cc(Cl)ccc2o1)c1cccs1`, the “viability” value was 96.2% (inactive).
